Results taken from paper PMC12136788.
Over roughly 5,800 sequences, “enrichment r” has its median near 0.68; the highest 2% begin near 11. Not all results are given here.

T1: UNK ZnF1-6 (called full-length) (human, UniProt Q9C0B0 30-357)
T1 sequence: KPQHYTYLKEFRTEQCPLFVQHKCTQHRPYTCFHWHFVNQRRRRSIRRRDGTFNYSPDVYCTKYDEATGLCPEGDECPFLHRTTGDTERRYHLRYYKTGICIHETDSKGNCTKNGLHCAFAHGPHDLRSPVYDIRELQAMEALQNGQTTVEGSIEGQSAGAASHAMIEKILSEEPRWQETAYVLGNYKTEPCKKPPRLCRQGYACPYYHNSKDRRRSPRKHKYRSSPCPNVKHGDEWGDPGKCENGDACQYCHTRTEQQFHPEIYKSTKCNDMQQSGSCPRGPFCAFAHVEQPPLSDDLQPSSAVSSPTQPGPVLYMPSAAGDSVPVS

B1: chr1:212686416:212686790:-|three_prime_utr|ENSG00000123685|control|control|control (ssRNA)
RNA: GGGAGUUCUACAGUCCGACGAUCUUGUGCAGAUCCAGCAUGGAGGCCACCCUCAGGAGUGACUUCUCAUCCACCCUGGCAGCUAGUAGGUUCUGCUGUUAUGCAGAGCCAUUUCCUCUAGAAUUUGGAUAAUAAAGAUGCUUACAACAGAGGAUUGAGCAUCA
B2: ENSG00000184117:stop:overlap|stop_codon|ENSG00000184117|stop_codon|NA|stop_codon (ssRNA)
RNA: GGGAGUUCUACAGUCCGACGAUCUGGGCAACUGGAACACGUGGUAUGGGGAGCAGGACCAGGCAGGUCAUUCCUGGUUUUGGUAGAUUUCUAUCCAUACAGUACUUUUGCCAUUUCCUUUGGGAAAAAGACCUUUAAACCAUACAACAGAGGAUUGAGCAUCA
B3: chr20:32237940:32238012:+|3pUTR|ENSG00000101346|msi1_unk|total|mutant (ssRNA)
RNA: GGGAGUUCUACAGUCCGACGAUCUUUCAAAGAUACAAAUAUUUACACCGUUUUAAUCAUGUAAUAUAUACAAUUUAAUGUCCCCGUGUUUUACUUAACCGUGUAUCAUGUUUUCCCUGUUGGUAUGCCGCCUGGAUAAAUGCUCAACAGAGGAUUGAGCAUCA
B4: chr4:152882748:152882856:+|CDS|ENSG00000164144|unk|FALSE|unique (ssRNA)
RNA: GGGAGUUCUACAGUCCGACGAUCCAGAAACUGCUGGCUAAAAAUGGAGAGACUCUUCUUGGGGCCAUUAAUUUUUUCAUUGCUAGUGUGAACACUUUGGUGAAUAAAACCAUUGAAGAUACAUUAAUGACUGUGAAACAGUAUCAACAGAGGAUUGAGCAUCA
B5: chrX:13662881:13662996:+|CDS|ENSG00000176896|unk|total|mutant (ssRNA)
RNA: GGGAGUUCUACAGUCCGACGAUCUCGAAUUCUCUGUCUUCCCAAGACGUUGCAAAACUCAGUGAAAUGAUUGUGCCUGAAAACCGAGCCAUUCAAUUGAAACCUAAGGAAGAGCAUUUUGGGGAUGGUGACCCUGAAUCCACUCAACAGAGGAUUGAGCAUCA
B6: chr10:116672031:116672132:-|3pUTR|ENSG00000165868|msi1|total|mutant (ssRNA)
RNA: GGGAGUUCUACAGUCCGACGAUCCCUUUCCUGCCUUGCAUUAAUGCUAUCUCCCUGUGUACUGUUUCUCUUAAAUGAGCAGACCGAAAUCUGCAGUGUUGGCAGACCGGUGAUGGAGAGGAUGAUAAUUUUAUCUUCUGGCCACAACAGAGGAUUGAGCAUCA
B7: chr2:121605696:121605828:-|CDS|ENSG00000074054|unk|FALSE|unique (ssRNA)
RNA: GGGAGUUCUACAGUCCGACGAUCGAUAGACUAUUUCUCAGACAAACAGAAGUCUGCUGACCUUGAGCAUGACCAGACCAUGUUAGAUAAACUUGUGGAUGGACUUGCUACCUCUUGGGUGAACUCUAGCAAUUACAAGGUAAGCAACAGAGGAUUGAGCAUCA
B8: chr17:64498535:64498649:-|3pUTR|ENSG00000108654|unk|FALSE|unique (ssRNA)
RNA: GGGAGUUCUACAGUCCGACGAUCUUAAACUGAGGCUUUAAUUGAUGUUAAUGCCUUAUGUCAAAUGUAAAGUUAGAAUUUGCUAGGGCUGGGAUAGGGAGUGAUAUUUCUAGGACUUAGACAUUGAAAACUAAUUCAGCCUGUCAACAGAGGAUUGAGCAUCA
B9: ENSG00000124766:be:win_2101|3pUTR|ENSG00000124766|bound_else_gene|NA|bound_elsewhere_windowed (ssRNA)
RNA: GGGAGUUCUACAGUCCGACGAUCUGCCCCCUCUGCAGCCGGAGGAGGAGAUGUUGAGGGGAGGAGGCCAGCCAGUGUGACCGGCGCUAGGAAAUGACCCGAGAACCCCGUUGGAAGCGCAGCAGCGGGAGCUAGGGGCGGGGGCAACAGAGGAUUGAGCAUCA
B10: chr4:75812186:75812332:+|CDS|ENSG00000138768|unk|total|mutant (ssRNA)
RNA: GGGAGUUCUACAGUCCGACGAUCAGAGCAGCUGGAUUCAUCUAACCGUACCAUUGCCAUUUUACAAACUGAGAAAGACAAACCCGAGUUGGAAAUUACAGAUUCUAAAAAAGAACAAGAUGAUCUCUUGGUGCUCUUGGCCGACAACAGAGGAUUGAGCAUCA
B11: ENSG00000198589:be:win_7451|CDS|ENSG00000198589|bound_else_gene|NA|bound_elsewhere_windowed (ssRNA)
RNA: GGGAGUUCUACAGUCCGACGAUCUGAGUCCAUUGAUGUUCACAGACAAAGCCCAGCAGGAUGUUAUCAUGGUCCUCAAGUUUCCCUCCAACUCCCCUGUUACUCACGUGGCAGCCAACACCCAGCCUGGUUUGGCAACUCCCGCAACAGAGGAUUGAGCAUCA
B12: chr4:75597091:75597192:-|CDS|ENSG00000138769|unk|total|mutant (ssRNA)
RNA: GGGAGUUCUACAGUCCGACGAUCUAUAAACUAUUUAAAAUAAAAGGCUCAAAAAUUGAUGGAGAAAAAGCUGAAAAAGGCAACCGAGCUUCAAAUGCCAGCUGUCUCCAUGACAGCCGGACAAGCCACAACAAAACCGUGCCUCAACAGAGGAUUGAGCAUCA
B13: chr17:82078764:82078865:-|3pUTR|ENSG00000169710|msi1_unk|FALSE|overlapping (ssRNA)
RNA: GGGAGUUCUACAGUCCGACGAUCCCGUGGGGUCUGCGCUUGGUCUUUCUGUGCUUGGAUUUGCAUAUUUAUUGCAUUGCUGGUAGAGACCCCCAGGCCUGUCCACCCUGCCAAGACUCCUCAGGCAGCGUGUGGGUCCCGCACCAACAGAGGAUUGAGCAUCA
B14: ENSG00000136451:be:win_1451|CDS_3pUTR|ENSG00000136451|bound_else_gene|NA|bound_elsewhere_windowed (ssRNA)
RNA: GGGAGUUCUACAGUCCGACGAUCCUCCAAUGAAUCUACCCACACCUAUGACAUUAGCCGCCCCUCUCAAUAUAGCAAUGAGACCUGUAGAGAGCAUGCCUUUCUUGCCCCAAGCUUUGCCUACAUCACCGCCUUGGUAAACAGCAACAGAGGAUUGAGCAUCA

biological target: T1, UNK ZnF1-6 (called full-length); assay: nsRBNS (natural sequence RNA bind-n-seq); RBNS binding buffer (assumed for nsRBNS): 25 mM Tris pH 7.5, 150 mM KCl, 3 mM MgCl2, 0.01% Triton X-100, 500 ug/ml BSA, 20 U/ml SUPERase-In, 4 C; UNK is unkempt and MSI1 is Musashi-1; names of the RNAs are library labels; protein concentration not given here; high values mean tight binding

| Binder | binding signal [enrichment R] |
| --- | --- |
| B1 | 0.63 |
| B2 | 0.898 |
| B3 | 0.548 |
| B4 | 0.365 |
| B5 | 0.441 |
| B6 | 0.548 |
| B7 | 0.726 |
| B8 | 0.878 |
| B9 | 1.41 |
| B10 | 0.434 |
| B11 | 0.743 |
| B12 | 0.872 |
| B13 | 0.749 |
| B14 | 1.48 |
